# Assay outcomes deposited in PubChem by several laboratories.
# The list is not random: actives were taken first. Their share in the collection is about 2.5%.
# KLF5 inhibitor – suppresses KLF5 promoter-driven expression | DLD-1 KLF5 promoter-luciferase reporter, luminescence | 290,000 tested, 0.23% active | inhibition, % at 5 µM | AID 1700;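 active = inhibition above a per-plate limit of that plate's mean compound inhibition plus 3 SD, cut at about 60% in these data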;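 note: 0% = DMSO wells and 100% = LY294002 at 200 µM; higher means less KLF5 promoter-driven luciferase light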
# aSyn UTR inh – 5' untranslated region of α-synuclein, MLPCN primary screen | alpha-synuclein 5'UTR reporter, inhibitor activity | inhibition, % (tested at 7.5 µM) | 300,000 tested, 0.82% active; in the data active = inhibition above about 60%;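 note: H4 neuroglioblastoma cells stably carrying SNCA 5'UTR luciferase fusion; 0% = DMSO wells and 100% = positive control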
# Jurkat NFkB inh – lowers PMA/ionomycin-induced NF-kB signal in Jurkat cells; AID 435003; inhibition, % at 4 µM; 330,000 tested, 0.53% active; PMA/ionomycin-induced NF-kB luciferase reporter, luminescence; in the data active = inhibition above about 50%
# ANO1 activ – activators or potentiators of mouse TMEM16A chloride channel | Q8BHY3 | HEK293 TMEM16A/YFP-H148Q/I152L, iodide quench fluorescence; active compounds read low | B-score at 10 µM | 340,000 tested, 0.3% active | AID 623877;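 active = fluorescence-ratio B-score plate-corrected deviation score at least 3 library SD below zero, with starting fluorescence score within 5 deviations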;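 note: channel opened by trigger with iodide after compound preincubation; score built on the fluorescence ratio of max minus min over baseline; more negative score means more quench and so TMEM16A activation or potentiation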
# Target sequence (Q8BHY3 whole entry, looked up): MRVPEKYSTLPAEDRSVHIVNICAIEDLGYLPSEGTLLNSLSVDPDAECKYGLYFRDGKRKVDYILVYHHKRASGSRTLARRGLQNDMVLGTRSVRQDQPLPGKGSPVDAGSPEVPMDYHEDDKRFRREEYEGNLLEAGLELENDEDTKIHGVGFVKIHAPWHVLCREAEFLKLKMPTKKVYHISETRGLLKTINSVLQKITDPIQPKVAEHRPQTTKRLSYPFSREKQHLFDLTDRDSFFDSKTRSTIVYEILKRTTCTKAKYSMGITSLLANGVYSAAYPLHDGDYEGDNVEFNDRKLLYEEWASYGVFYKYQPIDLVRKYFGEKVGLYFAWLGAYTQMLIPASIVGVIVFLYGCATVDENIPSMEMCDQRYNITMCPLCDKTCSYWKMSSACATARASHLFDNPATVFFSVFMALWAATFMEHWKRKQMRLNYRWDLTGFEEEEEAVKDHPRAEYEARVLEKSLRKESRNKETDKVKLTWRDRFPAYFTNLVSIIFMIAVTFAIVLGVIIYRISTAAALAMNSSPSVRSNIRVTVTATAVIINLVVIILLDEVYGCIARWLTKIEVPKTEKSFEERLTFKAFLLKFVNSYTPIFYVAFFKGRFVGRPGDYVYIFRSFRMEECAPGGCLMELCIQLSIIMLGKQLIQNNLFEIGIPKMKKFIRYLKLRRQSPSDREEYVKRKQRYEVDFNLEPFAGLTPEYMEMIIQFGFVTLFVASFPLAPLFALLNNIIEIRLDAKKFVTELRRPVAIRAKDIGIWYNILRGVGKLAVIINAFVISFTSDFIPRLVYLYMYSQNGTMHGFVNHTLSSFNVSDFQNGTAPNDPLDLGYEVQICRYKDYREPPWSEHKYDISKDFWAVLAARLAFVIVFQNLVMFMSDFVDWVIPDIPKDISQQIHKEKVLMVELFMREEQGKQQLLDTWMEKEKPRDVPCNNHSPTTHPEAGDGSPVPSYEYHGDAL
# TMEM16A inh – inhibitors of mouse TMEM16A calcium-activated chloride channel. Q8BHY3. HEK293 TMEM16A/YFP iodide influx fluorescence, ionomycin. normalized B-score (activity score, 25-100; higher = stronger inhibition) at 10 µM. 310,000 tested, 1.2% active;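 active = ratio plate-corrected score three or more library SD toward inhibition, starting fluorescence score within five deviations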;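 note: score derived from kinetic fluorescence span divided by baseline fluorescence per well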
# 697 NFkB inh – inhibitors of the PMA/ionomycin-induced NF-kB reporter in 697 B cells; 697 B-cell NF-kB luciferase reporter, 16 h; inhibition, % at 4 µM; 330,000 tested, 0.33% active; AID 435022; in the data active = inhibition above about 35%
# TMEM16A reconf – reconfirmed blocker of mouse TMEM16A calcium-activated chloride channel; shares compounds with TMEM16A inh; HEK293 TMEM16A/YFP-H148Q, iodide quench fluorescence; ionomycin added to raise cell calcium; inhibition, % at 10 µM; 2,300 tested, 39% active; AID 652189;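 active = mean duplicate percent inhibition, scaled so buffer wells are 0 and the reference blocker 100, over three buffer SD above buffer mean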
# TMEM16A Ca cntr – calcium mobilization counter-screen hit for TMEM16A inhibitor series. calcium response (% of ionomycin), % at 10 µM. shares compounds with TMEM16A inh. 2,300 tested, 2% active. TMEM16A/YFP HEK293, Fluo4 calcium mobilization;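 active = duplicate-averaged calcium signal over 20% of the ionomycin maximum, relative to buffer baseline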;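 note: each well's signal is peak minus trough fluorescence divided by its pre-addition baseline; 0% = buffer wells and 100% = ionomycin wells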
# YFP-HEK293 quench – counter-screen for TMEM16A inhibitors: effect in parental YFP-HEK293 cells; iodide YFP quench, ionomycin; AID 652233; 2,300 tested, under 10 active; YFP ratio F(max-min)/F0 at 10 µM; shares compounds with TMEM16A inh;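 active = yellow fluorescent protein signal ratio exceeding the buffer control mean by over 5 SD of those controls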;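 note: ratio is mean of duplicate wells from kinetic YFP trace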
# ClC-1 rat inh – selectivity of TMEM16A inhibitors: inhibition of rat ClC-1 chloride channel; shares compounds with TMEM16A inh; ratio percent, % at 10 µM; CHO ClC-1-YFP, iodide influx fluorescence quench; iodide control reads 0, buffer control 100; 2,300 tested, under 10 active; AID 652236;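 active = duplicate-mean ratio percent above the mean of iodide-only control wells, which defines zero, plus 5 of their SD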;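 note: higher percent means stronger block of ClC-1 iodide influx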
# Numbers without * were called inactive; i = inactive; nt = no result shown.
SMILES,KLF5 inhibitor,aSyn UTR inh,Jurkat NFkB inh,ANO1 activ,TMEM16A inh,697 NFkB inh,TMEM16A reconf,TMEM16A Ca cntr,YFP-HEK293 quench,ClC-1 rat inh
COC(=O)c1ccc(C2N=C(c3cccs3)CC(c3ccccc3O)N2)cc1 (configuration not stated),-45,-98,-18,i,i,-28,nt,nt,nt,nt
COc1cc2ncnc(Nc3ccc4c(c3)OCO4)c2cc1OC,-34,-14,-18,i,i,-11,i,i,-0.89,-4
COc1ccc([N+](=O)[O-])cc1N(CC(=O)NCCSc1ccc(C)cc1)S(C)(=O)=O,-28,-6,-28,i,i,9,nt,nt,nt,nt
CCOc1cc2[nH]c(=O)n(CCC(=O)N3CCN(c4ccccc4OC)CC3)c(=O)c2cc1OCC,6,4,-1,i,i,-3,nt,nt,nt,nt
COC(=O)CCCCCN1C(=O)NC(c2ccccc2)C(C(=O)OCc2ccccc2)=C1C (configuration not stated),-31,15,9,i,25*,-7,16%*,i,-1.1,-14
CCOC(=O)c1nnn(-c2nonc2-n2cccc2)c1CN1CCCCC1,-22,3,-11,-6.9*,100*,-20,i,i,-1.1,-14
O=C(CCc1ccc(S(=O)(=O)N2CCOCC2)cc1)Nc1ccc(F)c(F)c1F,nt,nt,5,i,nt,2,nt,nt,nt,nt
O=C(Nc1ccccc1C(=O)N1CCCCC1)c1ccc(Cl)cc1Cl,-16,-1,-5,i,i,2,nt,nt,nt,nt
O=C(COc1coc(CN2CCN(c3ccccc3)CC2)cc1=O)NC1CCCC1,nt,-1,9,i,i,4,nt,nt,nt,nt
COc1ccc(CCNc2oc(COc3ccc(Br)cc3)nc2C#N)cc1OC,-32,17,8,i,100*,8,i,i,-0.96,-18
C/C(=N\NC(=S)NCCc1ccccc1)c1ccc(O)cc1O,-13,11,-6,i,25*,3,23%*,i,-1.2,0
Cc1ccc(NC(=O)Nn2cnnc2)cc1Cl,-11,12,-12,i,i,2,nt,nt,nt,nt
O=C(Nc1ccc(Cl)cc1)Nc1ccc(Cl)c(Cl)c1,nt,nt,-77,nt,nt,-99,nt,nt,nt,nt
O=C(N/N=C/c1sc(N2CCOCC2)nc1-c1ccccc1)c1ccc(O)cc1,6,-23,2,i,i,31,nt,nt,nt,nt
Cc1ccc(C(C)C)cc1OCC(=O)Nc1ccc(-n2cnnn2)cc1,nt,nt,15,i,nt,-20,nt,nt,nt,nt
O=C(c1ccc(CNS(=O)(=O)c2ccccc2)cc1)N1CCN(Cc2ccccc2)CC1,12,16,17,i,25*,-21,i,i,-0.96,-9
CC(CNC(=O)c1ccccc1Cl)c1ccccc1 (configuration not stated),-80,-111,-44,i,i,-50,nt,nt,nt,nt
COC(=O)c1ccc(/C=N\NC(=O)c2c(C)nc3ccc(Cl)cn23)cc1,-2,-23,2,i,i,-1,nt,nt,nt,nt
N#CC1(Cc2ccccc2Cl)c2ccccc2C=CN1C(=O)c1ccccc1 (configuration not stated),-29,0,10,i,25*,4,i,i,-1.2,-9
CCC[C@@H](CN[C@@H](CNC)[C@H](C)CC)NCC1CCC(C(C)(C)C)CC1 (some centres not stated),-6,40,13,i,i,12,nt,nt,nt,nt
COc1ccc(CCNS(=O)(=O)c2ccc(OC)cc2)cc1,-1,4,-7,i,25*,-7,i,i,-0.78,-5
O=C(Cn1c(=O)n(CCCCC(=O)NC2CCCC2)c(=O)c2ccccc21)NCCC1=CCCCC1,-7,2,8,i,100*,7,i,i,-0.82,-3
CC(=O)NC(CC(=O)OCc1ccc([N+](=O)[O-])cc1)c1ccccc1 (configuration not stated),-10,9,13,i,i,-6,nt,nt,nt,nt
COc1ccc(S(=O)(=O)C(C#N)c2nc3ccccc3nc2N2CCCC(C)C2)cc1 (configuration not stated),-15,-34,-6,i,100*,-3,56%*,i,-0.9,-12
O=C(CSc1nnc(Cc2cc(=O)[nH]c(=O)[nH]2)n1-c1ccccc1)N1CCCCC1,-29,-19,14,i,i,21,i,i,-0.85,-10
SMILES,KLF5 inhibitor,aSyn UTR inh,Jurkat NFkB inh,ANO1 activ,TMEM16A inh,697 NFkB inh,TMEM16A reconf,TMEM16A Ca cntr,YFP-HEK293 quench,ClC-1 rat inh
CC(C)c1ccc(/C=N/Nc2cc(N3CCOCC3)nc(N3CCOCC3)n2)cc1,-18,nt,-17,i,i,-46,nt,nt,nt,nt
O=C(Nc1ccc(Cl)c(C(F)(F)F)c1)c1ccncc1,-11,1,-5,i,i,22,nt,nt,nt,nt
CC1CCCC(NC(=O)Cn2cc(C(F)(F)F)cc(Cl)c2=O)C1C (configuration not stated),nt,nt,-5,i,nt,15,nt,nt,nt,nt
CCN(CC)S(=O)(=O)c1cccc(NC(=O)CSc2nc3ccccc3[nH]2)c1,3,-8,4,i,100*,-19,16%*,i,-0.95,-12
COc1ccc(N=c2scc(-c3ccc(S(=O)(=O)N4CCOCC4)cc3)n2CCCO)cc1,5,nt,nt,nt,nt,nt,nt,nt,nt,nt
CCOc1cc(C(=S)N2CCC(O)CC2)ccc1OS(=O)(=O)c1ccc(Br)cc1,-89,-42,-7,i,25*,-30,i,i,-1.2,-11
CCc1ccc(CNc2ccc(N3CCN(C(C)=O)CC3)cc2)cc1,-23,-10,3,i,25*,-14,i,i,-1.1,-14
Cc1cccc(C)c1OCc1cc(C(=O)N2CCN(c3ccc(F)cc3)CC2)no1,-142,-72,-131,i,25*,-188,24%*,i,-1.1,-2
O=C(CSc1ccc(-c2ccc(Br)cc2)nn1)NC1CCCC1,-3,-14,-12,i,i,-29,nt,nt,nt,nt
Cc1ccc(Nc2nc3nonc3[nH]c2=O)cc1C,-46,-40,-19,i,i,-59,nt,nt,nt,nt
O=C(NCC(O)c1ccccc1)c1ccc(Cl)c(S(=O)(=O)N2CCCCC2)c1 (configuration not stated),-25,-21,12,i,25*,-46,i,i,-0.88,-12
